From PubChem
KCNQ2 pot: enhances the rat KCNQ2 potassium channel; O88943; CHO-K1 KCNQ2, FluxOR thallium flux fluorescence; active compounds read high; B-score at 10 µM; 310,000 compounds, 0.54% hits; AID 2239;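 active = fluorescence ratio B-score at least 3 SD of library B-scores, with initial fluorescence B-score within 3 of them, cut at about 5.3 in these data; same plate scores as AID 2156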;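 also: B-score of peak minus minimum over baseline fluorescence ratio after K+ and Tl+ stimulus; positive B-score means potentiation of KCNQ2 with more thallium influx and brighter signal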
Target sequence (O88943 whole entry, looked up): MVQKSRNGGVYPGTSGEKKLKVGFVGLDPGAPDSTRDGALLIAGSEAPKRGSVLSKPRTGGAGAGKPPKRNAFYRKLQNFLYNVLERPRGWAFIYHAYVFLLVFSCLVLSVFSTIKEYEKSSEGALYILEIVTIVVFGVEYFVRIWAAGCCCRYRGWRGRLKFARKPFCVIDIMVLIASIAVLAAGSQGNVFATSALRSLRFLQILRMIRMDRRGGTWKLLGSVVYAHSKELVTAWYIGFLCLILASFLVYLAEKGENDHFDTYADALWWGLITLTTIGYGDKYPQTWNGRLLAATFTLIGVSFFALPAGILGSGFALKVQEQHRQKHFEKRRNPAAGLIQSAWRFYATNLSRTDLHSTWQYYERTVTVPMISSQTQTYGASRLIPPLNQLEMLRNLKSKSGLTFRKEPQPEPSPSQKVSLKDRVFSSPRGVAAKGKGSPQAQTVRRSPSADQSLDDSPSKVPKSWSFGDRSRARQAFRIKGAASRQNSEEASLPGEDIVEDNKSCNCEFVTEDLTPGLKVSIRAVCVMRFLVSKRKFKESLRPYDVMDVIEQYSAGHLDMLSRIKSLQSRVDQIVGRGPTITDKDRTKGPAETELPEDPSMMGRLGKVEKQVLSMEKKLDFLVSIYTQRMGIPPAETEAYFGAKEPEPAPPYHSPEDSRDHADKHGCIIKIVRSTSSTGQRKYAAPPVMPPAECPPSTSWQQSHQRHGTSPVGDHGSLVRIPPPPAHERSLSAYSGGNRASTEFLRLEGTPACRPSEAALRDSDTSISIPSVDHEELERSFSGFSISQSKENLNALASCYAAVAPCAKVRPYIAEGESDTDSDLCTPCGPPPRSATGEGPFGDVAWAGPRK
KCNQ2 inh: inhibitors of rat KCNQ2 potassium channel; O88943; CHO-K1 KCNQ2, FluxOR thallium flux, 20 min; active compounds read low; B-score at 10 µM; 310,000 compounds, 1.1% hits; AID 2156;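 active = fluorescence ratio B-score at most minus 3 library SDs, with starting brightness B-score within 2 library SDs, cut at about -5.5 in these data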
Kir21 confirm: confirmation of mouse Kir2.1 potassium channel inhibitors; AID 2032; 2,300 compounds, 41% hits; Tl flux remaining, % of negative control (active compounds read low), % at 10 µM; shares compounds with KCNQ2 pot; Kir2.1-expressing cells, FluxOR thallium flux fluorescence; active compounds read low;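 active = Primary-screen hit whose thallium flux fell at least 3 control SD below untreated wells in both duplicates, with normal baseline fluorescence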;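 also: 0% = blank wells without stimulus and 100% = stimulated no-compound controls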
HEK293 Tl flux: alters thallium flux in parental HEK293 cells, Kir2.1 counter-screen; shares compounds with KCNQ2 pot; FluxOR thallium flux fluorescence; 0% = unstimulated blank wells; FluxOR signal as % of negative control (100 = no effect), % at 10 µM; 2,300 compounds, 19% hits;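 active = dye signal at least 3 control SD above or below untreated wells in both duplicates, raw fluorescence within 3, either direction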;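 also: percent is based on the flux ratio of peak minus minimum fluorescence over baseline F0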
CHO-K1 Tl ctr: counter-screen for KCNQ2 potentiators: effect in parental CHO-K1 cells | activity increase over 3SD of controls, % at 10 µM | 1,200 compounds, 43% hits | FluxOR thallium flux fluorescence; zero = vehicle mean+3SD, 100% = vehicle-minus-blank window | shares compounds with KCNQ2 pot | AID 2282;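 active = signal rise of at least 3 SD above the untreated control mean, in both duplicate wells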;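 also: counter screen of KCNQ2 potentiator hits so any rise reflects channel-independent effects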
KCNQ1 sel pot: selectivity of KCNQ2 potentiators: effect on human KCNQ1; shares compounds with KCNQ2 pot; CHO KCNQ1 stable, FluxOR thallium flux fluorescence; beyond 3SD, as % of vehicle-control signal; activation over 3SD threshold, % at 10 µM; 1,200 compounds, 28% hits;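 active = fluorescence ratio rise of at least 3 SD of vehicle wells above their mean, in both replicate wells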;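 also: 0% = vehicle mean plus 3 SD and 100% = vehicle minus unstimulated blank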
KCNQ2 pot conf: rat KCNQ2 channel potentiator confirmation; shares compounds with KCNQ2 pot; CHO-KCNQ2 cells, FluxOR thallium flux fluorescence; potentiation, less the hit threshold, % at 10 µM; 1,200 compounds, 68% hits;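 active = fluorescence ratio rising 3 SD or more over the vehicle control mean in both replicates, plus primary screen hit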;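 also: peak minus minimum thallium fluorescence divided by baseline after K/Tl stimulus; 0% = vehicle mean plus 3 SD and 100% = vehicle minus unstimulated blank difference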
Kir2-1 sel: mouse Kir2.1 off-target activity of KCNQ2 potentiators; shares compounds with KCNQ2 pot; AID 2345; HEK293 Kir2.1, FluxOR thallium flux fluorescence; 1,200 compounds, 2% hits; activity over 3SD threshold, % at 10 µM;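 active = fluorescence ratio rise of at least 3 SD above the vehicle-control mean, seen in both replicates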;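 also: 0% = vehicle mean plus 3 SD and 100% = vehicle minus no-stimulus blank window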
KCNQ2 W236L pot: rat KCNQ2 W236L mutant potentiation by KCNQ2 potentiators; shares compounds with KCNQ2 pot; CHO KCNQ2-W236L, automated patch clamp current; current increase over 3SD of negative controls (%), active compounds read high, % at 25 µM; 940 compounds, 10% hits;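 active = current increase at least 3 SD of the untreated controls above them in both duplicate recordings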
* hit, by the source's call; i = inactive; · = no result shown. Rows were chosen to be rich in hits. Some 1.6% of all compounds tested hit in one or more screens of this group.

SMILES	KCNQ2 pot	KCNQ2 inh	Kir21 confirm	HEK293 Tl flux	others
Nc1nc2ccccc2n1CCOc1ccc(F)cc1	3	i	·	·
O=C(NC(NCc1ccccc1)C(Cl)(Cl)Cl)c1cccnc1 (centres undefined)	·	i	·	·
Cc1ccc(CN2CCC(c3cc(-c4cccs4)n[nH]3)CC2)cc1	·	i	26%*	i
CC(C)[C@H](NC(=O)c1ccco1)C(=O)OCC(=O)Nc1ccccc1OC(F)F	·	i	·	·
CCOCCCNc1ncnc2c1[nH]c1ccccc12	1.5	i	·	·
CCN1CCN(CCNC(=O)CSCc2nc(-c3ccc(OC)c(OC)c3)oc2C)CC1	10*	i	i	i	CHO-K1 Tl ctr=22*;KCNQ1 sel pot=-15;KCNQ2 pot conf=-21;Kir2-1 sel=-30
C/C(CC(=O)NC12CC3CC(CC(C3)C1)C2)=N\NC(=O)c1ccc(F)cc1	·	i	·	·
COc1ccc(CCC(=O)NCc2cccc(C(F)(F)F)c2)cc1	6.7*	i	i	i	CHO-K1 Tl ctr=24*;KCNQ1 sel pot=-17;KCNQ2 pot conf=-2;Kir2-1 sel=-33;KCNQ2 W236L pot=i
Clc1ccc2c(c1)-c1nnc(Br)n1-c1ccccc1S2	1	i	66%*	70%*
O=C(c1cc2ccccc2o1)N1CCN(C/C=C/c2ccccc2)CC1	·	i	·	·
COc1cccc(NC(=S)N(Cc2ccccn2)Cc2ccccc2Cl)c1	·	i	·	·
CCN(CC)S(=O)(=O)c1cccc(C(=O)N[C@H](C(=O)NNC(=O)c2ccccc2)C(C)C)c1	8*	i	i	i	CHO-K1 Tl ctr=-25;KCNQ1 sel pot=0.2*;KCNQ2 pot conf=-23;Kir2-1 sel=-23
COc1ccccc1/C=C(\NC(=O)c1ccccc1)C(=O)NCc1ccco1	0.73	i	i	i
O=C(Cc1ccc(Cl)cc1Cl)NC1CCCCCC1	3	i	·	·
N#CCCN(Cc1ccccc1)C(=O)Nc1ccc(F)cc1	0.08	i	·	·
Cc1ccc(C(=O)CCS(=O)(=O)c2ccc(Br)cc2)cc1	·	i	·	·
CC(C)(C)Cc1nc2ccccc2n1CCc1ccccc1	·	i	53%*	i
Cc1ccccc1NS(=O)(=O)c1ccc(OCC(=O)NCc2ccccn2)cc1	0.03	i	·	·
CCn1ccnc1CN(C)Cc1cn(-c2ccc(C)cc2)nc1-c1ccc(F)cc1	·	i	·	·
Cc1ccc(NC(=S)NC(=O)c2cncc(Br)c2)cc1Cl	7.2*	i	i	i	CHO-K1 Tl ctr=0.8*;KCNQ1 sel pot=-8;KCNQ2 pot conf=-16;Kir2-1 sel=-38
CCC(O)C1CCN(C(=O)c2ccc(OC3CCN(Cc4ccccn4)CC3)cc2)CC1 (centres undefined)	0.26	i	·	·
CN(C)CCOc1ccc(C(C)(C)c2ccccc2)cc1	·	i	·	·
Cc1nnsc1S(=O)c1ccc(F)cc1 (centres undefined)	0.41	i	·	·
CSc1scc2c1-c1nc(SCC(=O)C(C)(C)C)ncc1CC2	6.7*	i	i	i	CHO-K1 Tl ctr=-11;KCNQ1 sel pot=61*;KCNQ2 pot conf=2.8*;Kir2-1 sel=-37;KCNQ2 W236L pot=i
CC(=O)Nc1ccc(NC(=O)C2CC(=O)N(c3ccc(Cl)cc3)C2)cc1 (centres undefined)	·	i	·	·
SMILES	KCNQ2 pot	KCNQ2 inh	Kir21 confirm	HEK293 Tl flux	others
COc1ccc(N(C)S(=O)(=O)c2cccc(C(=O)NC3CCCCCC3)c2)cc1	·	i	·	·
CCOc1cc(Br)c(CN2C(=O)NC3(CCCCCC3)C2=O)cc1OCC	2.1	i	·	·
CN[C@@H]1CC[C@H](c2ccc(Cl)c(Cl)c2)c2ccccc21	·	i	47%*	i
c1ccc(CSc2nnc(-c3ccco3)n2Cc2ccco2)cc1	·	i	·	·
COc1ccc(NS(=O)(=O)c2cccc(C(=O)NNC(=O)c3ccc(Br)o3)c2)cc1	3.5	i	·	·
CCOc1cc(C(c2c(C)[nH][nH]c2=O)c2c(C)[nH][nH]c2=O)ccc1OCc1ccc([N+](=O)[O-])cc1	·	i	i	i
O=C(CCc1nnc2ccc(N3CCC4(CC3)OCCO4)nn12)Nc1ccc(F)cc1	1.1	i	·	·
COC(=O)c1cn(C(=O)c2ccc(F)cc2)c2ccccc12	·	i	·	·
OC(CNCc1ccccc1F)(c1ccc(F)cc1)c1ccc(F)cc1	·	i	·	·
O=C(N/N=C/c1cccs1)c1[nH]ncc1Br	11*	i	i	i	CHO-K1 Tl ctr=115*;KCNQ1 sel pot=-14;KCNQ2 pot conf=43*;Kir2-1 sel=-33;KCNQ2 W236L pot=i
CCn1c2ccccc2c2cc(NC(=O)CN3CCCC3)ccc21	3.4	i	·	·
O=C(CCC1CCCC1)NNC(=O)c1cccc(Cl)c1	6.1*	i	i	i	CHO-K1 Tl ctr=106*;KCNQ1 sel pot=-18;KCNQ2 pot conf=15*;Kir2-1 sel=-11;KCNQ2 W236L pot=i
Cc1ccc2c(c1)c1c3n2CCCNC3CCC1 (centres undefined)	·	i	·	·
CC1CCC2C(=O)N(c3ccc(C(=O)NCc4ccccc4)cc3)C(=O)C2C1 (centres undefined)	0.17	i	·	·
CC(O)(C#CCN1CCOCC1)c1ccccc1 (centres undefined)	0.49	i	·	·
CCCOc1ccc(CC(=O)N/N=C\c2ccc(F)cc2)cc1	0.54	i	·	·
COC(=O)c1cccc(NC(=S)Nc2ccc(Cl)c(Cl)c2)c1	5.4*	i	i	i	CHO-K1 Tl ctr=-9;KCNQ1 sel pot=1.4*;KCNQ2 pot conf=-1;Kir2-1 sel=-40;KCNQ2 W236L pot=i
Cc1ccc(N/C=C/C(=O)C(C)(C)C)c(O)c1	8.3*	i	i	i	CHO-K1 Tl ctr=-1;KCNQ1 sel pot=2.9*;KCNQ2 pot conf=8.3*;Kir2-1 sel=-21;KCNQ2 W236L pot=i
Cc1ccc(NC(=O)C2C3/C=C\CCCCC32)cc1 (centres undefined)	1.7	i	·	·
CCCc1cc(C(=O)Nc2cc(OC)c(Cl)cc2OC)no1	0.12	i	·	·
CCn1c(=S)[nH]c2c(c1=O)C(C)(C)Cc1ccccc1-2	12*	i	i	288%*	CHO-K1 Tl ctr=4.3*;KCNQ1 sel pot=-15;KCNQ2 pot conf=28*;Kir2-1 sel=-23;KCNQ2 W236L pot=i
CCCNC(=O)c1ccccc1NC(=O)c1ccccc1N(C)S(=O)(=O)c1ccccc1	·	i	·	·
C=CCN(C/C(=N\O)c1sc(C(=O)OCC)nc1C)c1cccc(Br)c1	·	i	·	·
CCN(CC(=O)Nc1c(F)cccc1F)C(=O)c1cc(C)oc1C	2	i	·	·
N#CCSCC(=O)Nc1ccc(Cl)cc1	0.01	i	·	·
CCCCCOc1ccc(Br)cc1CSC(=N)N	·	i	i	i
